Data from the supplement of paper PMC10849652.
Of roughly 8,800 targets only a part is listed; those with a hit were picked by preference. About 0.5% of all pairs of compound and target were hits.

How the values were obtained:
Test in all cases: log2 fold change, soluble protein after heating vs DMSO (PISA); higher = thermal stabilisation; K562 lysate, 10 uM; active = over 0.2 and 3.5 SD of the protein, either way, in both replicates (recomputed)
[1] = compound: C1=CC=C(C=C1)[C@H](COC2=CC3=C(C=C2)NC(=O)N3)NC(=O)C4=CC=CN(C4=O)CC5=CC(=C(C=C5)F)F
Method in brief: (§1)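 Quantification was by TMTpro 16plex LC-MS/MS with equalised channel sums, applied to the supernatant after 21,000xg for 90 min. Samples were crude K562 extract at 1 mg/mL protein in PBS pH 7.4 with 1 mM MgCl2, treated with 10 μM compound for 30 min, heated for 3 min across 48°C-58°C, pooled and brought to 0.5% NP-40 at 4°C. Values are log-two fold changes in thermal stability relative to solvent controls, from duplicates.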

[2] = compound: CC1=C(SC2=C1C(=N[C@H](C3=NN=C(N32)C)CC(=O)N)C4=CC=C(C=C4)Cl)C
Method in brief: as §1

[3] = compound: CC1=C2C(=CC=C1)N=C(N(C2=O)C3=CC=CC=C3C)CN4C=NC5=C(N=CN=C54)N
Method in brief: as §1

[4] = compound: Cc1sc2c(c1C)C(c1ccc(Cl)cc1)=N[C@@H](CC(=O)OC(C)(C)C)c1nnc(C)n1-2
Method in brief: as §1

[5] = compound: c1ccc([C@@H]2C[C@H]2NC2CCNCC2)cc1
Method in brief: as §1

Measured: log2 fold change

NIPBL (UniProt Q6KC79)
UniProt Q6KC79, sequence (Q6KC79 whole entry, looked up): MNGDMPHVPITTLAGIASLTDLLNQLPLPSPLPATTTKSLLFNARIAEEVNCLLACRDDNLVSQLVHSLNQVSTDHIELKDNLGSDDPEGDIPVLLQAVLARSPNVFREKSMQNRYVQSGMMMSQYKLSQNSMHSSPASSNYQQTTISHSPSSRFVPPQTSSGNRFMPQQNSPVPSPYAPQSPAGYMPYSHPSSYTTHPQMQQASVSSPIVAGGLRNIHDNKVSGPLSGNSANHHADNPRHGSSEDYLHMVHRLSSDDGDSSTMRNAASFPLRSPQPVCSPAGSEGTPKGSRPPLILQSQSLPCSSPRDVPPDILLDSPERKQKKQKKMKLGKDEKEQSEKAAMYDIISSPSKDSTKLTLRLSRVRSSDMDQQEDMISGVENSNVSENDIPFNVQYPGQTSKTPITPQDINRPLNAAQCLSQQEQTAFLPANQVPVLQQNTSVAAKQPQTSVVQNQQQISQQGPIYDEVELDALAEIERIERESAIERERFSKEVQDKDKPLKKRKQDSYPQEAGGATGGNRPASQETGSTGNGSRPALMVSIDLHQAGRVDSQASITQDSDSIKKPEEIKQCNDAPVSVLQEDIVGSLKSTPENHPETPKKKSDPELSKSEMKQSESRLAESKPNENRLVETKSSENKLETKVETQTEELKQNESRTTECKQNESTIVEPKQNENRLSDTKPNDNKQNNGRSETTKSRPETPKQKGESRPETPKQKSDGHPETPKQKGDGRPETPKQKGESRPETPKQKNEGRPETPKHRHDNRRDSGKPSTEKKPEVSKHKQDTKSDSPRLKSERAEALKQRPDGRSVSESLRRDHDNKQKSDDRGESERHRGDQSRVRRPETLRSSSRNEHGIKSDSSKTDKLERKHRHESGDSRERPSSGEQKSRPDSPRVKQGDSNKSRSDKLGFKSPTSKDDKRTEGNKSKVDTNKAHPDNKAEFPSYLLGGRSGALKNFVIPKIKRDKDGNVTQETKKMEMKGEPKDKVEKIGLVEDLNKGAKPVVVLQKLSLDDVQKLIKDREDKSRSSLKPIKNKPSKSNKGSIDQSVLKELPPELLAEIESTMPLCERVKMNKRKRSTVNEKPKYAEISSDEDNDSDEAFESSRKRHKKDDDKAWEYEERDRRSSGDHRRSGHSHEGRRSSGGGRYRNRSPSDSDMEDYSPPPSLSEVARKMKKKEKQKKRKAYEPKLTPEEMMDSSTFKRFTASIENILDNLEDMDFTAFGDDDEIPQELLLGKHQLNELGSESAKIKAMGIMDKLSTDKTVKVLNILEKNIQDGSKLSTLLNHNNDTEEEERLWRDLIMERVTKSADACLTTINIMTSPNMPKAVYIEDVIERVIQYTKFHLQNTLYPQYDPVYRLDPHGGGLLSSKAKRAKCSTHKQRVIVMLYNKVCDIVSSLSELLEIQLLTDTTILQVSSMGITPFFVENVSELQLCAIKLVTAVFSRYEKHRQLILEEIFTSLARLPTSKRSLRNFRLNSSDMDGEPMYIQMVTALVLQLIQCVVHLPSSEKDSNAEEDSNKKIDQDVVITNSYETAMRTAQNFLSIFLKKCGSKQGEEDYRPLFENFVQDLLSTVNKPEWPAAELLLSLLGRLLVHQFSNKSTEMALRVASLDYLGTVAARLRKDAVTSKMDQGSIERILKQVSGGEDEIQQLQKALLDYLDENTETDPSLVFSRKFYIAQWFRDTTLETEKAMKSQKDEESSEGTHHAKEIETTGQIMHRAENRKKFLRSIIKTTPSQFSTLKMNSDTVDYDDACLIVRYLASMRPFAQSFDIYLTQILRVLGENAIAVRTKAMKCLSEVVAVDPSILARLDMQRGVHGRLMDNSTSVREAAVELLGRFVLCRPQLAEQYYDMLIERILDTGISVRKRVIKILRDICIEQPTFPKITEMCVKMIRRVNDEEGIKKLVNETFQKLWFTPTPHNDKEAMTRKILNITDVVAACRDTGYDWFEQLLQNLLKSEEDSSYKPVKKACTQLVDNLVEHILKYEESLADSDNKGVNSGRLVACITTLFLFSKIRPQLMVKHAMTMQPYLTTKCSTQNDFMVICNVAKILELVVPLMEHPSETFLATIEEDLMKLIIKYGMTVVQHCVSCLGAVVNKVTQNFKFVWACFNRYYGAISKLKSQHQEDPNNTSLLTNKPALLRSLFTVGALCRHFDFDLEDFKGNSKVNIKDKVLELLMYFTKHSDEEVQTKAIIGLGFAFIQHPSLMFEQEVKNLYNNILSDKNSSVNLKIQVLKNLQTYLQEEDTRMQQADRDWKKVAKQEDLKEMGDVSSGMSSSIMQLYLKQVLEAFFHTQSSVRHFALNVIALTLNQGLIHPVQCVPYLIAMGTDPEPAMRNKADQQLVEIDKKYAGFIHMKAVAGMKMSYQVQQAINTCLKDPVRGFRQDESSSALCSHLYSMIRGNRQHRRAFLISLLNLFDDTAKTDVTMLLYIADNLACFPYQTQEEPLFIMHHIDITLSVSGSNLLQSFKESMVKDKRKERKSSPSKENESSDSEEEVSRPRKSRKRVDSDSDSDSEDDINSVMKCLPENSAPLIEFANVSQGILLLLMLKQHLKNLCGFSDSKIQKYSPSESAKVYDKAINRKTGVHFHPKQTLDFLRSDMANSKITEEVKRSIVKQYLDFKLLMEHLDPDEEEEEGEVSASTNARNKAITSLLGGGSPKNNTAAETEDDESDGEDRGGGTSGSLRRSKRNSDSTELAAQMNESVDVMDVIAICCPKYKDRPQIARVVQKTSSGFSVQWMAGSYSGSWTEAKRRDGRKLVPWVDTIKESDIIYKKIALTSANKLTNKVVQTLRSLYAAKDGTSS
inactive: [1] 0.003 | [2] -0.055 | [3] -0.001 | [4] -0.014 | [5] -0.01

NUMBL (UniProt Q9Y6R0)
inactive: [1] -0.047 | [2] 0.038 | [3] 0.039 | [4] -0.096 | [5] -0.012

NCK1 (UniProt P16333)
inactive: [1] 0.018 | [2] 0 | [3] 0.022 | [4] 0.003 | [5] 0.049

PBK (UniProt Q96KB5)
UniProt Q96KB5, sequence (Q96KB5 whole entry, looked up): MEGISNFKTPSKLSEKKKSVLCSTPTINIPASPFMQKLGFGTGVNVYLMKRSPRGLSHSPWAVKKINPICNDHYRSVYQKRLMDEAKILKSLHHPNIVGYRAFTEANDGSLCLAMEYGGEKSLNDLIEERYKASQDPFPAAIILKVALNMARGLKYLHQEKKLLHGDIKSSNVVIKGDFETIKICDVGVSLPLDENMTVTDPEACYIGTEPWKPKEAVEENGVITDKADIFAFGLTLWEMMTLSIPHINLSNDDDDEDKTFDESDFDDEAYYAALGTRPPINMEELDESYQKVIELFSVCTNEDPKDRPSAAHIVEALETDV
inactive: [1] -0.002 | [2] 0.006 | [3] 0.006 | [4] 0.023 | [5] 0.029

NAP1L5 (UniProt Q96NT1)
UniProt Q96NT1, sequence (Q96NT1 whole entry, looked up): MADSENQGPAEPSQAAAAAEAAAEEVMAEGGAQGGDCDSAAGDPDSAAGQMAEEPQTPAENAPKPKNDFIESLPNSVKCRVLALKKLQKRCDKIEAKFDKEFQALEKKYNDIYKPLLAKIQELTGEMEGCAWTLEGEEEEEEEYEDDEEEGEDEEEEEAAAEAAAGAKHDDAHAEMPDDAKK
inactive: [1] 0.082 | [2] -0.023 | [3] -0.028 | [4] -0.082 | [5] 0.304

OSBP2 (UniProt Q969R2)
UniProt Q969R2, sequence (Q969R2 whole entry, looked up): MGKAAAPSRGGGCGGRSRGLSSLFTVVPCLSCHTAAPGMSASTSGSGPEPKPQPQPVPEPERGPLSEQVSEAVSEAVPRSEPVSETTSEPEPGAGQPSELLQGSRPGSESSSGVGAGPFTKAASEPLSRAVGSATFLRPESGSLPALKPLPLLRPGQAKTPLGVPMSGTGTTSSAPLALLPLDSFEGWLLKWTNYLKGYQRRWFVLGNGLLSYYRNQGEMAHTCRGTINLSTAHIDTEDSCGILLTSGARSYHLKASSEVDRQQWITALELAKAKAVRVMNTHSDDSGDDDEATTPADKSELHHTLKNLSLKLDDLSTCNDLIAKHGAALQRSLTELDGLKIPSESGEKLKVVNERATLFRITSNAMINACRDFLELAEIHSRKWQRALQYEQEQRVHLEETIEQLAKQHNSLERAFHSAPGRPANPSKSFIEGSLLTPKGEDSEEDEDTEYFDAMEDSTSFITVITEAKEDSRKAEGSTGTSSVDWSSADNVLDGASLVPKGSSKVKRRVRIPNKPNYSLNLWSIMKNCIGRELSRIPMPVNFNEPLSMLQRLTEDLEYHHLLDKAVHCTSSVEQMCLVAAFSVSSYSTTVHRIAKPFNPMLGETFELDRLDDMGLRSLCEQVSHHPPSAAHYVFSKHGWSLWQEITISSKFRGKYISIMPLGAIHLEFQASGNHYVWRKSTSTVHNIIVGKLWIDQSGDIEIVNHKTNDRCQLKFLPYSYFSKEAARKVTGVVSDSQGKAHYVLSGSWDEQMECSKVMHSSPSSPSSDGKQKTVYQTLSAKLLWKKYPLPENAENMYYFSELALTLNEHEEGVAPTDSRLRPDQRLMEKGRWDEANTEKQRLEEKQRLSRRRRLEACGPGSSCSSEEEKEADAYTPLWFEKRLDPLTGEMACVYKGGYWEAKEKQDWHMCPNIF
inactive: [1] 0.021 | [2] 0.046 | [3] 0.019 | [4] -0.095 | [5] -0.439

NELFA (UniProt Q9H3P2)
UniProt Q9H3P2, sequence (Q9H3P2 whole entry, looked up): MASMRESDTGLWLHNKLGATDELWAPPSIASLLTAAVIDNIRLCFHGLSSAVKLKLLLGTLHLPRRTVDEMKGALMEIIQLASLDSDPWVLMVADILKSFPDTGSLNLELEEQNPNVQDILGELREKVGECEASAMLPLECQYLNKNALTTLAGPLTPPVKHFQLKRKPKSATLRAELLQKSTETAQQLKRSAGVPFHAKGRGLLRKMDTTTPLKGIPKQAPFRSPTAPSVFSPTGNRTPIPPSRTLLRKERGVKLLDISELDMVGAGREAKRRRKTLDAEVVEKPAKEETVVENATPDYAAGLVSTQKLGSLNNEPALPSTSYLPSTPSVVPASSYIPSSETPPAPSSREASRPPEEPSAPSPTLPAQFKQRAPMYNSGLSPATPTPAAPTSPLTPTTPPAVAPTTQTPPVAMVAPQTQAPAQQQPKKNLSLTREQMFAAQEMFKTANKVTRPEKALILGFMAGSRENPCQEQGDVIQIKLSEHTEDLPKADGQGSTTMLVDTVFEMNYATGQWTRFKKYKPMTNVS
inactive: [1] -0.055 | [2] 0.033 | [3] -0.022 | [4] -0.037 | [5] 0.054

NEDD8 (UniProt Q15843)
UniProt Q15843, sequence (Q15843 whole entry, looked up): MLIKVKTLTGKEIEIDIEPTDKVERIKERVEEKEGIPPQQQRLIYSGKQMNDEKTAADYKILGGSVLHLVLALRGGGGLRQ
inactive: [1] 0.051 | [2] -0.014 | [3] -0.047 | [4] 0.002 | [5] 0.085

NTPCR (UniProt Q9BSD7)
UniProt Q9BSD7, sequence (Q9BSD7 whole entry, looked up): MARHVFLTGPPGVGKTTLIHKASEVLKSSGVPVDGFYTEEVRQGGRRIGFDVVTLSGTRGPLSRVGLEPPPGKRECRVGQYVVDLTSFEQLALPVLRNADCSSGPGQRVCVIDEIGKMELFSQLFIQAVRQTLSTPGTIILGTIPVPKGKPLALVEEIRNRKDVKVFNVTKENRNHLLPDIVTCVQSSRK
inactive: [1] -0.015 | [2] 0.067 | [3] -0.015 | [4] 0.034 | [5] 0.029
